The results in this text go back to PubChem BioAssay.

Inconclusive results are not listed. The source made the active and inactive calls.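 The calls were made as follows, unless noted: active = percent response above a set limit, the screen-wide mean plus 3 SD (cut at about 130% in these data); inactive = the rest.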

Experiment [1] is described as follows: yeast TOR pathway RPL19A-GFP modulators, primary screen, cell-based, S. cerevisiae, multiplex flow cytometry (AID 1862; in the data active = percent of DMSO control GFP below about 86%;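 also: lower values mimic rapamycin by blocking the RPL19A rise seen in DMSO cells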). The following applies: S. cerevisiae RPL19A-GFP strain, flow cytometry fluorescence, 3 h; at 10 µM; stronger effect = lower value. (In general: Flow cytometry measures light scatter and fluorescence of single cells or particles in a stream.)
A short description of experiment [2]: modulators of MEP2-GFP levels in yeast, primary screen, S. cerevisiae, multiplex flow cytometry (AID 1867;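 active = GFP response, as percent of the DMSO control, above the screen-wide mean plus 3 SD, about 139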;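 also: median GFP channel fluorescence of barcode-gated MEP2-GFP cells measured by flow cytometry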). The following applies: S. cerevisiae MEP2-GFP strain, 3 h, at 10 µM, stronger effect = higher value, 100% means same as DMSO wells.
Experiment [3] in a line: modulators of CIT2-GFP expression in yeast, primary screen, S. cerevisiae, GFP fusion, multiplex flow cytometry (AID 1870).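 Also: barcoded CIT2-GFP strain pooled with four other GFP strains with rapamycin as positive control; median GFP fluorescence per well over plate mean of DMSO wells so 100% = DMSO.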 The following applies: 3 h, at 10 µM, stronger effect = higher value.
Experiment [4] is described as follows: modulators of LAP4-GFP expression in yeast, primary screen, S. cerevisiae, multiplex flow cytometry (AID 1873;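 active = GFP signal, as percent of the solvent control, above the screen mean plus 3 SD, about 149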). The following applies: 3 h, at 10 µM, stronger effect = higher value.
Experiment [5] can be described thus: modulators of AGP1-GFP expression in yeast TOR pathway, primary screen, cell-based, multiplex flow cytometry, S. cerevisiae (AID 1887;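 active = GFP signal above the screen-wide mean plus 3 SD, that is over about 124.5% of the solvent control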;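 also: AGP1-GFP fusion strain of S. cerevisiae within a five-strain barcoded multiplex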). The following applies: 3 h, at 10 µM, stronger effect = higher value.
Experiment [6] is described as follows: inhibitors of CD8+ T cell-vesicle binding, pilot screen, LFA-1/ICAM-1 modulator project, MLPCN validation set, flow cytometry (AID 2523;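 active = response below a set limit, under 55% cells CD8-positive and vesicle-bound, and CD8 cells' 90th-percentile brightness under 279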;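 as to vesicle binding response: mean PE anti-B7-1 fluorescence of CD8+ cells relative to row control; 100% = QL9-loaded vesicles with DMSO vehicle in the same plate row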). The following applies: 2C mouse CD8+ T cells, at 7 µM, stronger effect = lower value; double positive events: measured here: CD8+/vesicle+ event percentage.
The target in experiment [7] is Integrin beta-1 (Homo sapiens) + Integrin alpha-4 (Homo sapiens) (UniProt P13612+P05556). The experiment can be described thus: inhibition of HUTS-21 binding to VLA-4, pilot screen, VLA-4 allosteric modulator project, U937 cells, HUTS-21 mAb, flow cytometry, validation set (AID 2674;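 active = inhibition above 50%, about 3 SD of the validation set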;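 also: antibody binding induced by the VLA-4 ligand LDV present at three times its Kd; 0% = LDV ligand with antibody and no compound and 100% = antibody without LDV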). The following applies: HUTS-21 LIBS mAb binding, at 6.7 µM, stronger effect = higher value, binding induced by LDV ligand.
Sequence of Integrin beta-1 (Homo sapiens) + Integrin alpha-4 (Homo sapiens) (P05556 whole entry, looked up): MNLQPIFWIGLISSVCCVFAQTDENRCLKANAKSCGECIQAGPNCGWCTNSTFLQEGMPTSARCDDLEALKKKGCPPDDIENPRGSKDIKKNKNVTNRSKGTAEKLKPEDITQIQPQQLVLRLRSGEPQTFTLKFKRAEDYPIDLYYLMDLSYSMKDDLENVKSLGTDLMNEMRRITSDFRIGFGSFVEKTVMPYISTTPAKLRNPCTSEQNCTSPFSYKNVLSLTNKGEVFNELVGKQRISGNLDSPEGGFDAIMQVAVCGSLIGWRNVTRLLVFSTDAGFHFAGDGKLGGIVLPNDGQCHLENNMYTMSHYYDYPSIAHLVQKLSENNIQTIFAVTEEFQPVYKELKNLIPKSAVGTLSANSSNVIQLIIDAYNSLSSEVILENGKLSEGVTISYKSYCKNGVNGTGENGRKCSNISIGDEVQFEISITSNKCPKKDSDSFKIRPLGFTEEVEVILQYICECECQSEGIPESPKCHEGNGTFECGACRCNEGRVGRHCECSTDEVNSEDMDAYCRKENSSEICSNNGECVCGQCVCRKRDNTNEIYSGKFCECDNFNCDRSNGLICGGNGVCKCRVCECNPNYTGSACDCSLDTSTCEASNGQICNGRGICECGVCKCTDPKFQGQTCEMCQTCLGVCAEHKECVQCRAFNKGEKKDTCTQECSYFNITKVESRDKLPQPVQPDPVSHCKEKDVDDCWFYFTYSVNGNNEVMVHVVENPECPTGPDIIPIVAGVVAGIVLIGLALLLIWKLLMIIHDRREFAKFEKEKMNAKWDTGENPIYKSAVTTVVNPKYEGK
Sequence of Integrin beta-1 (Homo sapiens) + Integrin alpha-4 (Homo sapiens) (P13612 whole entry, looked up): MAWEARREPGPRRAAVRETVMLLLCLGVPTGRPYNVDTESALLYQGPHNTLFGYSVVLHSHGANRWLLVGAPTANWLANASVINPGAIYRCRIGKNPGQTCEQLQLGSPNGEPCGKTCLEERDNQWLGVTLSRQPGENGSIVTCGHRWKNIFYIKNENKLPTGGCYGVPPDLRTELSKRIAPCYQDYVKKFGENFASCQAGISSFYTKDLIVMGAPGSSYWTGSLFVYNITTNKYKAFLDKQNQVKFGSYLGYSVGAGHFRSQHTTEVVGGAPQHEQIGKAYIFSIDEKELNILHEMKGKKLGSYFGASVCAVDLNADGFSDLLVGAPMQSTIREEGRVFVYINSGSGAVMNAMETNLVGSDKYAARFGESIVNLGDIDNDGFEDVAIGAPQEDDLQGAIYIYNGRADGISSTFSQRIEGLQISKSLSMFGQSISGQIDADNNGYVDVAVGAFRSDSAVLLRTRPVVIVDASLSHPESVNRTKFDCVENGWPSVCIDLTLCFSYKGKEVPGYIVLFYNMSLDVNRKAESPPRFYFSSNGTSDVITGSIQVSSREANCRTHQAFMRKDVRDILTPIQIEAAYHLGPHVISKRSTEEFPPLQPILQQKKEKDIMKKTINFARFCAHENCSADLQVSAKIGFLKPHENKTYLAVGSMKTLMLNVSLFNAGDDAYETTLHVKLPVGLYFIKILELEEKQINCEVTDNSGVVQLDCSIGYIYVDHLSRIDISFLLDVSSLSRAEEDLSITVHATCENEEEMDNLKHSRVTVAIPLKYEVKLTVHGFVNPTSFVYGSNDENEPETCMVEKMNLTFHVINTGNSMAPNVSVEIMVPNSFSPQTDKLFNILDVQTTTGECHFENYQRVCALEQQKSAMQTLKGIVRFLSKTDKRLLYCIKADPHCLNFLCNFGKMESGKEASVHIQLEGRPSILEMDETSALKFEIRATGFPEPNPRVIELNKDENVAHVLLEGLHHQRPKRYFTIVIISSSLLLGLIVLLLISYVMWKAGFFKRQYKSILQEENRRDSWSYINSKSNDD

The nature of experiment [8]: superoxide lowering in aged yeast cells, pilot screen, validation compound set (AID 2706;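 active = superoxide response below 65% of plate, a cut near 3 SD across the whole screen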;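 also: yeast exposed to compound for one week at 30 degrees C before staining; 100% = mean of all compound wells on the same plate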). The following applies: S. cerevisiae aging, superoxide DHE fluorescence; at 10 µM, stronger effect = lower value.
Experiment [9] addresses Beta-adrenergic receptor kinase 1 (Homo sapiens) (UniProt P25098). The experiment in a line: GRK2 binders displacing RNA aptamer, biochemical, validation, human GRK2, bead flow cytometry (AID 488806;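 active = aptamer binding inhibition above 30%, about 3 SD of noise from non-fluorescent compounds; inactive = inhibition at or below 30%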). The following applies: bead-bound GRK2, FAM-aptamer displacement, at 10 µM, stronger effect = higher value.
Experiment [10] concerns the target AP-2 complex subunit beta (Homo sapiens) (UniProt P63010). The experiment in a line: inhibitors of arrestin peptide binding to AP2, pilot screen, biochemical, validation set, GST-AP2 beads, flow cytometry (AID 504541;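 active = inhibition above 54%, about 3 SD of non-fluorescent compounds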;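 also: AP2 carries R879A mutation and is captured from E. coli lysate; bead-bound FITC arrestin peptide fluorescence measuring arrestin peptide binding to AP2; 0% = DMSO wells and 100% = excess unlabeled arrestin peptide control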). The following applies: FITC arrestin peptide, at 10 µM, stronger effect = higher value, AP2 beta2 appendage fragment, R879A mutant.
The nature of experiment [11]: yeast V-ATPase proton transport modulators, S. cerevisiae, pHLuorin, HTS validation (AID 504600; in the data active = response above about 15%;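 also: plate controls were DMSO for no effect and reference compound for full effect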). The following applies: S. cerevisiae pHLuorin cytosolic pH, at 10 µM, stronger effect = higher value.
For experiment [12], the system named is anti-desmoglein-3 scFv antibody binding to human DSG3. The experiment can be described thus: inhibitors of anti-DSG3 scFv binding to DSG3, pilot screen, biochemical, validation compound set, bead-based, flow cytometry (AID 588368;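 active = binding below the plate cutoff, the plate median minus 3 SD, with a reading above zero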;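 also: signal is the median channel fluorescence of bead-bound GFP antibody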). The following applies: Protein G beads, DSG3-Fc, scFv-GFP binding, at 10 µM, stronger effect = lower value.
The nature of experiment [13]: inhibitors of fungal efflux pumps CDR1, CDR2, MDR1, pilot screen, validation compound set, multiplex, phenotypic (AID 588506;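 active = efflux inhibition above 0.42, the validation set average plus 4 SD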;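 also: Nile Red retained in cells so higher fluorescence means more efflux inhibition; 0 = negative control wells and 1 = enniatin B 25 µM full block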). The following applies: S. cerevisiae pump-expressing triplex, Nile Red efflux flow cytometry; at 10 µM; stronger effect = higher value; the pumps come from Candida albicans.
Experiment [14] has as its target ATP-binding cassette sub-family B member 6 (Homo sapiens) (UniProt Q9NP58). The experiment in a line: ABCB6 transporter inhibitors, pilot screen, K562-ABCB6 cells, flow cytometry, validation set (AID 588550;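 active = inhibition above the screen-wide mean plus 3 SD, about 51%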;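 also: 0% = DMSO wells and 100% = benzethonium chloride 70 µM positive control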). The following applies: K562-ABCB6 porphyrin accumulation, 1 h, at 10 µM, stronger effect = higher value.
The nature of experiment [15]: promoters of myeloid differentiation in arrested cells, primary screen, cell-based, GFP/MAC1 double positive, flow cytometry, validation set (AID 588685;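 active = differentiation response of at least 50%, scaled between solvent and reference control, from cells with both markers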;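 also: compound exposure lasts four days before antibody staining and flow analysis; 0% = DMSO wells and 100% = 5 µM fulvestrant positive control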). The following applies: ER-HoxA9 marrow cells, stronger effect = higher value, normalized: vehicle 0, fulvestrant 100.

Sequence of Beta-adrenergic receptor kinase 1 (Homo sapiens) (P25098 whole entry, looked up): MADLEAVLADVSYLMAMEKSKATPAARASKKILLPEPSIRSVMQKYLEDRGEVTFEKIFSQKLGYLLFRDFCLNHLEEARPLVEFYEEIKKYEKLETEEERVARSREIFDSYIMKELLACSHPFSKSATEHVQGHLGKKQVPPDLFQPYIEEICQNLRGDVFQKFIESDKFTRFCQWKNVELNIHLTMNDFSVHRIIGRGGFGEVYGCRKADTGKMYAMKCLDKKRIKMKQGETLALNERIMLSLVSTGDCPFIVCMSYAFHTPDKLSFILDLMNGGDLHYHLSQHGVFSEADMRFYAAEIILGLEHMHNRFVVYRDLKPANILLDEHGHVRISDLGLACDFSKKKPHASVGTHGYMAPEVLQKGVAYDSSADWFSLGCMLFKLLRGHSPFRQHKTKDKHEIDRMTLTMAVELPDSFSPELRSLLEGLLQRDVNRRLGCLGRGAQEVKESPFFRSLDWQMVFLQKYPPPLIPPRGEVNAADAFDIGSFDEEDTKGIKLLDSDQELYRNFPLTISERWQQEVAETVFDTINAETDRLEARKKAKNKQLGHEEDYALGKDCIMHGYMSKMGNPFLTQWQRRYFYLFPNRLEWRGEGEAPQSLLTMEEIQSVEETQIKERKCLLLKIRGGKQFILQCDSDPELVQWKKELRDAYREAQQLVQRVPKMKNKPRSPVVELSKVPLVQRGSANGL
Sequence of ATP-binding cassette sub-family B member 6 (Homo sapiens) (Q9NP58 whole entry, looked up): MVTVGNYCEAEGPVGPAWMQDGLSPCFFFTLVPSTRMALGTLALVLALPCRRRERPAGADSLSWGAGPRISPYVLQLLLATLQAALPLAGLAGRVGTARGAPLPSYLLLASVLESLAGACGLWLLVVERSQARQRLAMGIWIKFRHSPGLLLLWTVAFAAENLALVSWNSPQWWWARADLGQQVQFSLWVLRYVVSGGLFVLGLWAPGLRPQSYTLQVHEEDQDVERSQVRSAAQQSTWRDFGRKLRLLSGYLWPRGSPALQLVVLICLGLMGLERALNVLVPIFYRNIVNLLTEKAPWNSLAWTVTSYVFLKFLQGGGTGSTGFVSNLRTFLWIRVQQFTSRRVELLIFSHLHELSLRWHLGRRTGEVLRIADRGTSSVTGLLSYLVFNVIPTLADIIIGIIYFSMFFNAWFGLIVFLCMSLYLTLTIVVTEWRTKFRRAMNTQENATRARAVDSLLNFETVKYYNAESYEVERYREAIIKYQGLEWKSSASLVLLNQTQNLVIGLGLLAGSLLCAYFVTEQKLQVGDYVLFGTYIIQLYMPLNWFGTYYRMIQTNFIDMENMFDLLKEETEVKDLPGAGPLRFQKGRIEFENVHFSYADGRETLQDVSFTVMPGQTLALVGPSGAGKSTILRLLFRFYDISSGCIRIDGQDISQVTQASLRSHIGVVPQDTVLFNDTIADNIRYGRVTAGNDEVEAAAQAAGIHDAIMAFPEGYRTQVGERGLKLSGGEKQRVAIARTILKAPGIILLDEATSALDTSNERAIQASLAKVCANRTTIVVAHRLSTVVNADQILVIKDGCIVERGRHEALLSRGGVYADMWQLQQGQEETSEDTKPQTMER
Sequence of AP-2 complex subunit beta (Homo sapiens) (P63010 whole entry, looked up, the tested form may be a part, one chain of several): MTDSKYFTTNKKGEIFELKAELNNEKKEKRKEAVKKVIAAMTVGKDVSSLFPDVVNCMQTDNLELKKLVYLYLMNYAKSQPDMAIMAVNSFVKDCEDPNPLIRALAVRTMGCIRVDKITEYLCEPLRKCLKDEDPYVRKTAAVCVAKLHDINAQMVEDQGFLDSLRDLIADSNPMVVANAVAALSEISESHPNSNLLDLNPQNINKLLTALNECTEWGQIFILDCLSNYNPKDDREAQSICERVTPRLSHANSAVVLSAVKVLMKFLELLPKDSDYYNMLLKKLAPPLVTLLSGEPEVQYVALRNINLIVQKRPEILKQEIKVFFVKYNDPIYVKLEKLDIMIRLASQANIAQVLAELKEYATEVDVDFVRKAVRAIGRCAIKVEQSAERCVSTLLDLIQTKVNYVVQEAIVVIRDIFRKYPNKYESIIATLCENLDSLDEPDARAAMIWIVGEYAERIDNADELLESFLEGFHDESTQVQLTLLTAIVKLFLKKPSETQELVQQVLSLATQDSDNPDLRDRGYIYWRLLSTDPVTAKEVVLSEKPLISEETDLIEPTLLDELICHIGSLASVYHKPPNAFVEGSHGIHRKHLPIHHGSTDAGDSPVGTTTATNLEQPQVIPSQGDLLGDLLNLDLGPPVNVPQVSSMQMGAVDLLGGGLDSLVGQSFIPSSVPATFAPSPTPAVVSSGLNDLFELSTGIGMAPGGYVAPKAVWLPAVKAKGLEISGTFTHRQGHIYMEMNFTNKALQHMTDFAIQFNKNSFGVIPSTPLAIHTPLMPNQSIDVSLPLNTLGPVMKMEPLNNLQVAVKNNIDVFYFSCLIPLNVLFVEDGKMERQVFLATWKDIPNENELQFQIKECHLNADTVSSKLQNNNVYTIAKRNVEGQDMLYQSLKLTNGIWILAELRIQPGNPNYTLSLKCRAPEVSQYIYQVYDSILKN

Take `C[C@@H]1C[C@H]2[C@@H]3CCC4=CC(=O)C=C[C@]4(C)[C@@]3(F)[C@@H](O)C[C@]2(C)[C@H]1C(=O)CO`: the percent of DMSO control GFP in experiment [1] was 102% (inactive). Also, the GFP response vs DMSO in experiment [2] was 97.9% (inactive); in experiment [4], 81.3% (inactive). In addition, the percent response of DMSO control in [3] was 109% (inactive). For the same compound, in [5], the GFP response, % of DMSO is 96.6% (inactive). For the same compound, the double positive events in [6] came to 54.1%. In addition, the vesicle binding response in [6] was 226% (inactive). In addition, the figures for the inhibition in experiment [7], in [10] and in experiment [14] were -12.4% (inactive), -3.18% (inactive) and 6% (inactive), respectively. For the same compound, the superoxide response (% of plate) in [8] was 107% (inactive). Moreover, the aptamer binding inhibition in experiment [9] was -2% (inactive). Also, in experiment [11], the response was -6.95% (inactive). Further, the binding (% of control) in experiment [12] is 97.8% (inactive). Further, in experiment [13], the efflux inhibition (fraction of control) is -0.12 (inactive). For the same compound, the differentiation response in [15] was -11.5% (inactive).
For `O=C(CCCCC(=O)NC1CCCC1)NC1CCCC1`, the percent of DMSO control GFP in experiment [1] is 96.8% (inactive). Further, the GFP response vs DMSO in experiment [2] was 102% (inactive); in experiment [4] it was 95.4% (inactive). Besides, in [3], the percent response of DMSO control is 105% (inactive). Further, in experiment [5], the GFP response, % of DMSO is 93.7% (inactive). The double positive events in experiment [6] is 53.7%. For the same compound, the vesicle binding response in [6] is 181% (inactive). In addition, the inhibition (commonly the change of the read-out against control, counted positive when it falls) in experiment [7] is 10% (inactive); in [10] it was 3.46% (inactive); in experiment [14], 6% (inactive). In addition, in experiment [8], the superoxide response (% of plate) was 103% (inactive). Besides, the aptamer binding inhibition in experiment [9] was 0% (inactive). Further, the response in experiment [11] is 3.11% (inactive). Besides, the binding (% of control) in experiment [12] was 102% (inactive). The efflux inhibition (fraction of control) in experiment [13] is 0.29 (inactive). Moreover, the differentiation response in experiment [15] was -11.5% (inactive).
`COc1ccccc1-c1ccc(/C=C2/C=C(CC(C)C)OC2=O)o1`: the percent of DMSO control GFP in [1] is 99.5% (inactive). Besides, the GFP response vs DMSO was 101% (inactive) in [2] and 105% (inactive) in experiment [4]. In addition, the percent response of DMSO control in experiment [3] was 93% (inactive). Besides, in [5], the GFP response, % of DMSO is 90.1% (inactive). This compound registered a double positive events in experiment [6] of 58.1%. The vesicle binding response in experiment [6] is 120% (inactive). For the same compound, the inhibition was -43.1% (inactive) in [7], 2.34% (inactive) in [10] and 5% (inactive) in experiment [14]. In experiment [8], the superoxide response (% of plate) is 103% (inactive). Moreover, in experiment [9], the aptamer binding inhibition is 2% (inactive). Besides, in [11], the response is 1.04% (inactive). For the same compound, in experiment [12], the binding (% of control) was 99.5% (inactive). Moreover, in [13], the efflux inhibition (fraction of control) was 0.75 (active). Moreover, in experiment [15], the differentiation response was -22.8% (inactive).
On to `CC1(C)Cc2ccccc2C(C(Cc2ccccc2)C(N)=O)=N1` (stereo not given), for which the percent of DMSO control GFP in [1] is 100% (inactive). The values for the GFP response vs DMSO in experiment [2] and in experiment [4] were 99.9% (inactive) and 89.3% (inactive), respectively. Moreover, the percent response of DMSO control in experiment [3] was 106% (inactive). The GFP response, % of DMSO in experiment [5] is 92.7% (inactive). This compound also displayed a double positive events in [6] of 51%. Further, the vesicle binding response in experiment [6] is 132% (inactive). In addition, the results for the inhibition in experiment [7], in experiment [10] and in [14] were 24% (inactive), -4.92% (inactive) and 9% (inactive), respectively. The superoxide response (% of plate) in experiment [8] is 116% (inactive). In experiment [9], the aptamer binding inhibition is 3% (inactive). Moreover, in [11], the response is 6.35% (inactive). Besides, the binding (% of control) in [12] was 101% (inactive). The efflux inhibition (fraction of control) in [13] was 0.44 (active). The differentiation response in experiment [15] is -5.05% (inactive).
For the compound `COc1ccc2oc(=O)c(C(=O)N3CCN(c4ccccc4)CC3)cc2c1`, in experiment [1], the percent of DMSO control GFP is 97.8% (inactive). The GFP response vs DMSO was 93.8% (inactive) in experiment [2] and 89.3% (inactive) in [4]. For the same compound, in experiment [3], the percent response of DMSO control was 101% (inactive). Also, in experiment [5], the GFP response, % of DMSO is 90.3% (inactive). The compound also showed a double positive events in experiment [6] of 52.5%. For the same compound, the vesicle binding response in experiment [6] is 130% (inactive). Also, the results for the inhibition in experiment [7], in experiment [10] and in experiment [14] were 12.8% (inactive), 10.5% (inactive) and 10% (inactive), respectively. Further, the superoxide response (% of plate) in experiment [8] was 110% (inactive). In experiment [9], the aptamer binding inhibition was 2% (inactive). The response in experiment [11] is -1.57% (inactive). In addition, the binding (% of control) in experiment [12] is 101% (inactive). In experiment [13], the efflux inhibition (fraction of control) was -0.54 (inactive). In experiment [15], the differentiation response is 25.6% (inactive).
